Screening data (PubChem)
Only some compounds are listed: those with a hit (about 5.5% of all), similar ones and a draw of the others.
ELG1 DNA repair: qHTS screen for small molecules that inhibit ELG1-dependent DNA repair in human embryonic kidney (HEK293T) cells expressing luciferase-tagged ELG1; AID 504467, 2011; 330,000 tested, 2.3% active; Potency, µM (highest dose often 46.1 µM), without a hit: at the highest dose activity change, negative = inhibition, actives largely listed as inhibitors; HEK293T ELG1-luciferase reporter, luminescence, 16 h; DNA damage induced by 5-fluorouridine; also: potency is read from the fitted curve at half-maximal effect; nearly all actives have a fitted effect of over 55% in size
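Step one: seed 2,000 cells per well. Step two: pin-transfer compound or DMSO alongside 5-fluorouridine. Step three: incubate 16 hr, 37 °C, 5% CO2. Step four: add ONE-Glo, wait 30 min, read luminescence.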
Coupling enz: qHTS Assay for Inhibitors of Fructose-1,6-bisphosphate Aldolase from Giardia Lamblia: Coupling assay counterscreen. coupling enzyme system counterscreen, AmpLite Red fluorescence. activity change, negative = inhibition, % at 58.2 µM, hits read low. 290,000 tested, 0.67% active; in the data active = activity change below about -30%
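First, compound is pin-transferred into glyceraldehyde-3-phosphate coupling-enzyme reagent at 57.5 uM final and held 10 min at RT. Next, substrate, coupling system and AmpLite Red are added. After 20 min RT, fluorescence (525/598 nm) is read.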
Giardia killer: Small Molecules that selectively kill Giardia lamblia: qHTS; Giardia lamblia trophozoite viability; 340,000 tested, 0.15% active; AID 540267, 2011; activity change, % at 7.66 µM, hits read low; in the data active = activity change below about -80%; inconclusive = between about -30% and that limit;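 also: parasites exposed to compound for two days anaerobically before the ATP read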
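Media and compound were dispensed first, then trophozoites at 100 cells/well; plates sat 48 hrs at 37 deg C without oxygen before ATP luminescence reagent was added and read after 15-30 min at room temperature.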
Sfp inh: qHTS Assay for Inhibitors of Bacillus subtilis Sfp phosphopantetheinyl transferase (PPTase). 4'-phosphopantetheinyl transferase ffp (Bacillus subtilis), Q9F4F7. Biochemical Sfp PPTase activity, qHTS. Potency, µM, for inactives: largest response in the series, negative = inhibition, hits mostly inhibitors. 310,000 tested, 3.5% active;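 also: the enzyme is Sfp with the accession as filed and its product quenches rhodamine fluorescence; potency is read from the fitted curve at half-maximal effect; 0% = enzyme reaction without inhibitor and -100% = no enzyme wells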
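Sfp 15 nM + cpd, 15 min RT; start w/ rhodamine-CoA 5 uM, BHQ-2-YbbR 12.5 uM (final); 50 mM Hepes pH 7.6, 10 mM MgCl2, 0.01% NP-40, 0.01% BSA; read 525/598 nm at 0 and 30 min.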
* hit, by the source's call; ? = inconclusive; · = no result given. Unless noted, calls follow the shape of the dose curve; as a rule, active = well fitted curve in the direction sought with a large enough effect; inconclusive = small, poorly fitted or top-dose-only effect, or another doubt; inactive = no such curve, though single readings can be large; an effect the other way counts as inactive or inconclusive. Unless noted, % is scaled to controls: 0 for no effect and ±100 for the full control effect.

SMILES | ELG1 DNA repair | Coupling enz | Giardia killer | Sfp inh
Cc1ccccc1NC(=O)CSc1[nH]c(=O)cc(C)c1C#N | -3% | 13 | 5 | 22µM*
OC(COc1ccc2cc(Br)ccc2c1)CN1CCCC1 (stereo not given) | ? | -1 | 9 | 79µM*
Cc1ccc(NC(=O)CSc2nnnn2C2CC2)cc1S(=O)(=O)N1CCOCC1 | -7% | · | 0 | ·
COc1ccc(N2CCN(C(=O)c3cc(-c4ccc(F)cc4)[nH]c3C)CC2)cc1 | -25% | 3 | -10 | 11%
CN(C)c1ccc(-c2nc(N(C)Cc3ccco3)c3ccccc3n2)cc1 | · | -2 | · | 25µM*
c1ccc(-c2noc(-c3ccncc3)n2)nc1 | 0% | 4 | -6 | 19%
COCCn1c(N)c(Sc2ccc(Cl)cc2)c(=O)[nH]c1=O | 15% | 1 | 6 | -1%
O=C(C1CCN(S(=O)(=O)c2cccc3cccnc23)CC1)N1CCCC1 | -4% | 6 | -23 | -1%
CCNc1ccc(Br)cc(C(=O)/C=C/c2ccc(Cl)cc2)c1=O | 21µM* | -28 | -3 | 40µM*
CC(C)C[C@@H](CC(=O)N[C@@H](CCC(=O)O)CC(=O)O)NC(=O)[C@@H]1CNCC[C@H]1NC(=O)C[C@@H](NC(=O)C[C@H](CO)NC(=O)[C@@H]1CCCC[C@H]1N)C(C)C | · | 1 | · | 2%
Cc1ccc(-n2c(SCC(=O)N(C)C)nnc2-c2ccco2)cc1 | 1% | -2 | -5 | 12%
Cc1ccccc1-c1noc(C(C)NC(=O)c2ccco2)n1 (stereo not given) | -5% | 0 | -11 | 20%
COC(=O)CNc1n[nH]c(=S)[nH]c1=O | 1% | -2 | -29 | 50µM*
COc1cc(NC(=O)c2cc3sccc3n2C)cc(OC)c1 | ? | -7 | 3 | 50µM*
CN(C(=O)c1cccc(NC(=O)Cc2ccc(NC(=O)C3CCCN(C(=O)C4CC4)C3)cc2)c1)C1CCC1 (stereo not given) | · | · | -9 | ·
NC(N)=N/N=C/c1ccc(OCc2ccc(Cl)cc2)cc1 | ? | 3 | -1 | 22µM*
CCCC[C@@H]1C[C@H]1C(NC(=O)Cc1ccccc1)c1ccc(Cl)cc1 (stereo not given in full) | · | 0 | · | 10%
Cc1c(N2C(=O)/C(=C/C3CC=CCC3)SC2=S)c(=O)n(-c2ccccc2)n1C (stereo not given) | -2% | 3 | -9 | 45µM*
CCCNC(=O)OC[C@H]1O[C@@H](CCO/N=C2/[C@H]3O[C@@H]3[C@@H](O)[C@H]3[C@H]2CCn2c(=O)n(-c4ccccc4)c(=O)n23)C=C[C@@H]1Oc1ccc(OC)cc1 | · | 2 | · | 12%
CS(=O)(=O)Nc1cccc(-c2nc(NCCN3CCOCC3)c3ccccc3n2)c1 | · | 1 | · | 4%
O=C(c1c(F)cccc1F)N(C1CCCCC1)C1CCCCC1 | -9% | 0 | 14 | 25%
O=C(Nc1ccc(F)c(Cl)c1)C1CCCN(C2=NS(=O)(=O)c3ccccc32)C1 (stereo not given) | -19% | · | -28 | ·
CCN1CCN(C(=O)CCCCCn2c(=O)[nH]c3cc(C(=O)OC)ccc3c2=O)CC1 | 0% | 1 | 6 | 13%
Cc1ccc(NC(=O)CN2C(=O)S/C(=C\c3ccccn3)C2=O)cc1C | -4% | · | 25 | 3%
NC(=S)N/N=C/c1c[nH]c2ccccc12 | -1% | -5 | 8 | 79µM*
SMILES | ELG1 DNA repair | Coupling enz | Giardia killer | Sfp inh
Cc1nc(Nc2ccccc2F)c2oc3ccccc3c2n1 | 29% | 1 | 10 | -3%
CCc1noc(C)c1C(=O)N(C)CC(=O)Nc1ccc(Br)cc1C | 3% | · | -4 | ·
CCOC(=O)c1c(NC(=O)/C=C\C(=O)O)sc(C)c1-c1ccccc1 | 1% | 17 | -8 | 20%
CC(C)Oc1ccc(CN2CCC(n3nccc3NC(=O)CCc3ccccc3)CC2)cc1 | ? | 0 | -9 | -6%
COc1ccc2cc3cc(C(=O)Nc4ccccc4N4CCN(C)CC4)oc3nc2c1 | -23% | 1 | -87* | 16%
CC(C)CC1NC(=O)N(Cc2nc3ccccc3s2)C1=O (stereo not given) | 4% | 3 | 9 | 12%
O=C(NC(=S)Nc1ccc(-c2ccc(CO)o2)cc1)c1cccs1 | ? | 3 | -7 | 8.9µM*
Oc1c(Br)cc(Br)cc1CNc1nccs1 | -2% | -1 | 1 | 12%
C=CCOc1c(Br)cc(CNc2ccc(NC(=O)C(C)C)c(OC)c2)cc1OCC | 1% | -50* | -1 | ?
CC(C)CC1NC(=O)C(CC(C)C)N(CO)C1=O (stereo not given) | · | · | -3 | ·
Cc1ccc2c(c1)nnn2C1CCN(CC(=O)N(c2ccccc2)c2ccccc2)CC1 | 16µM* | 3 | -3 | -3%
C=CC[C@@H](CC(=O)N(CCO)Cc1ccccc1)C(=O)N[C@@H](COC(=O)[C@@H](CC=C)CC(=O)OC(C)(C)C)Cc1c[nH]c2ccccc12 | ? | · | 6 | ·
COc1cccc(CN2CCN(Cc3cc(OC)c(OC)cc3[N+](=O)[O-])CC2)c1 | ? | 0 | -1 | 56µM*
COc1cccc(CN(C)C(=O)CCNC(=O)c2ccco2)c1 | 15% | · | 4 | ·
O=C(NCCCn1ccnc1)c1ccc(N2CCCCCC2)c([N+](=O)[O-])c1 | 9.2µM* | 0 | 5 | 3%
O=C(c1ccncc1)N1CCN(C2CCC(c3ccccc3)CC2)CC1 (stereo not given) | -16% | 4 | -17 | 79µM*
CCOC(=O)N1CCN(C(=O)CCCCn2c(=S)[nH]c3ccsc3c2=O)CC1 | -3% | -1 | 34 | 79µM*
O=C(/C=C/c1cccc(Cl)c1)c1ccc([N+](=O)[O-])o1 | 7.3µM* | · | -2 | ·
N#CCCN(Cc1cccnc1)C(=S)NC(=O)c1ccco1 | 14% | 2 | 4 | 12%
COc1ccc(NC(=O)Nc2sc(=S)n(C)c2C)cc1 | 5% | 1 | 2 | 20µM*
NC(=S)N/N=C1\c2ccccc2-c2c(C(=O)O)cccc21 | -5% | 4 | ? | 79µM*
CCCn1c(N)c(C(=O)CSc2nnc(Cc3ccccc3)o2)c(=O)n(C)c1=O | 5.8µM* | -3 | -1 | 7%
CN=C1NN=C(c2cc(C)n(-c3c(C)n(C)n(-c4ccccc4)c3=O)c2C)CS1 | 9% | -7 | -4 | 50µM*
CN(C)C=Nc1ncc2c3ccccc3n(Cc3ccccc3)c2c1C#N | -4% | 2 | -17 | -4%
Cc1ccc(-c2nc(CS(=O)CC(=O)NC(C)CCc3ccccc3)c(C)o2)cc1 (stereo not given) | -24% | · | -4 | -7%
Cc1cc(NC(=O)Nc2cccc(Cl)c2)n(-c2ccccn2)n1 | 16µM* | -5 | -16 | 12%
